A short description of test [1]: Nuclear factor erythroid 2-related factor 2/antioxidant responsive element (Nrf2/ARE) small molecule agonists: qHTS cell viability counter screen in human keratinocytes (AID 1919968; active = well fitted curve in the direction sought with a large enough effect in the repeat runs; an effect the other way counts as inactive or inconclusive; note: nearly all actives have a fitted effect of over 55% in size). The method in brief: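 KeratinoSens HaCaT cells, 1,500/well, preincubated 5 h, then exposed to compounds in DMSO for 23 h at 37 C/5% CO2. Viability read as CellTiter-Fluor fluorescence after 1 h, in the same wells as the ARE-luciferase read.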
In general terms: Quantitative high-throughput screening tests each substance at several concentrations.

The nature of test [2]: Nuclear factor erythroid 2-related factor 2/antioxidant responsive element (Nrf2/ARE) small molecule agonists: luciferase reporter gene qHTS assay in human keratinocytes (AID 1919969). Note: nearly all actives have a fitted effect of over 35% in size. Note: potency is the fitted concentration of half-maximal effect. For orientation: In a reporter assay the amount or activity of a reporter protein is the signal.
Test [3] has as its target Gonadotropin-releasing hormone receptor (Homo sapiens) (UniProt P30968). As to the kind of experiment: Human gonadotropin-releasing hormone receptor (GnRHR) small molecule agonists, calcium flux assay in GnRHR-HEK293 cells (AID 1920063). Note: nearly all actives have a fitted effect of over 35% in size. An outline of the steps: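 HEK293 cells stably expressing human GnRHR were dye-loaded for 1 h at 37 C. Compound was added in agonist mode and fluorescence (Ex/Em 480/540) recorded kinetically for 3 min. Fifteen concentrations, triplicates.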
For orientation: Calcium flux is commonly read through the fluorescence of an indicator in the cells.

Test [4] concerns the target KiSS-1 receptor (Homo sapiens) (UniProt Q969F8). As to the kind of experiment: Human kisspeptin (KISS1R) small molecule agonists, calcium flux assay in KISS1R-HEK293 cells (AID 1920064; active = well fitted curve in the direction sought with a large enough effect in the repeat runs; an effect the other way counts as inactive or inconclusive). The method in brief:
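HEK293 cells stably expressing human KISS1R were loaded with calcium dye for 1 h at 37 C, then given compound; fluorescence (Ex/Em 480/540) was read kinetically for 3 min. Fifteen concentrations, triplicate.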

Test [5] in a line: G protein-coupled receptor (GPCR) small molecule agonists, calcium flux assay: HEK293 wild type cell line counter screen (AID 1920065). The method in brief: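 Wild-type HEK293 cells plated 18 h, loaded with calcium dye 1 h at 37 C, then compounds added in agonist mode (ATP as positive control). Kinetic fluorescence Ex/Em 480/540 recorded 3 min at 1 sec intervals; 15 concentrations, triplicate.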

Test [6] can be described thus: p53 small molecule agonists, cell-based qHTS assay with human liver microsomes (AID 1963577). An outline of the steps:
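Fluorescence of the beta-lactamase reporter in p53RE-bla cells, detected with LiveBLAzer substrate (2 h, room temperature, dark), served as the read-out after 16 h compound exposure at 37 C with human liver microsomes and NADPH, each 0.5 mg/mL final.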

Test [7] can be described thus: p53 small molecule agonists, cell-based qHTS assay with rat liver microsomes (AID 1963578). The method in brief:
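Cells carrying a p53 response element–beta-lactamase reporter were plated and rested 5 h, then dosed with compound in DMSO plus rat liver microsomes and NADPH, each at 0.5 mg/mL final. After 16 h at 37 C, LiveBLAzer substrate was added for 2 h.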

The nature of test [8]: p53 small molecule agonists, cell-based qHTS assay with rat liver microsomes: qHTS cell viability counter screen (AID 1963580). Note: nearly all actives have a fitted effect of over 45% in size. The method in brief: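 Intracellular ATP, by CellTiter-Glo luminescence, defines viability. HCT-116 p53RE-bla cells, 4,000 per well, were compound-treated in the presence of rat liver microsomes and NADPH for 16 h at 37 C.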
The nature of test [9]: p53 small molecule agonists, cell-based qHTS assay: qHTS cell viability counter screen (AID 1963581). Note: nearly all actives have a fitted effect of over 45% in size. The method in brief: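 p53RE-bla HCT-116 cells, compounds added 5 h after plating and incubated 16 h at 37 C. Cytotoxicity measured in the same wells as intracellular ATP by CellTiter-Glo luminescence after 30 min at room temperature.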
Test [10] can be described thus: p53 small molecule agonists, cell-based qHTS assay (AID 1963582; active = well fitted activation curve with a large enough effect in the signal ratio in the repeat runs, not every such curve was filed as active; the % refers to the signal ratio). The method in brief:
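p53RE-bla reporter cells, compounds added in DMSO after 5 h plating, incubated 16 h at 37 C. Beta-lactamase read via 2 h room-temperature LiveBLAzer B/G FRET substrate, fluorescence intensity.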

Test [11] concerns the target 5-hydroxytryptamine receptor 2A (Homo sapiens) (UniProt P28223). As to the kind of experiment: 5-hydroxytryptamine receptor 2A (HTR2A) small molecule antagonists, cell-based qHTS assay (AID 1963586). Note: nearly all actives have a fitted effect of over 45% in size. An outline of the steps: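 Antagonist-mode intracellular calcium assay: DOI (4 nM) added after 5 min compound pre-incubation at room temperature to dye-loaded HTR2A-CHO cells. Fluorescence followed for 3 min, sampled every second.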

Test [12] shares this target. As to the kind of experiment: 5-hydroxytryptamine receptor 2A (HTR2A) small molecule agonists, cell-based qHTS assay (AID 1963587). Note: nearly all actives have a fitted effect of over 30% in size. The method in brief: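 Kinetic calcium-flux fluorescence (2 min, 1 sec intervals) after compound addition in agonist mode. HTR2A-CHO cells were cultured 18 h, then dye-loaded 1 h at 37 C.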
In test [13] the target is Muscarinic acetylcholine receptor M1 (Homo sapiens) (UniProt P11229). As to the kind of experiment: Cholinergic receptor muscarinic 1 (CHRM1) small molecule antagonists, cell-based qHTS assay (AID 1963588). Note: nearly all actives have a fitted effect of over 40% in size. The method in brief:
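CHRM1-CHO calcium-flux assay, antagonist mode. Cells were seeded 18 h, dye-loaded 1 h at 37 C and given compound for 5 min at RT, then acetylcholine was added at 50nM. FDSS fluorescence was read 3 min; 15 concentrations, three runs.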

For test [14] the target is unchanged. As to the kind of experiment: Cholinergic receptor muscarinic 1 (CHRM1) small molecule agonists, cell-based qHTS assay (AID 1963589). Note: nearly all actives have a fitted effect of over 35% in size. The method in brief:
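CHO cells stably expressing human CHRM1 were loaded with calcium dye for 1 h at 37 C, then compound was added in agonist mode. Intracellular calcium fluorescence was followed kinetically at 1 s intervals. Fifteen concentrations were tested in three independent runs.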

Test [15] can be described thus: cAMP Responsive Elements (CRE) small molecule agonists, cell-based qHTS assay (AID 1963590). The method in brief:
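CRE-bla HEK 293T cells, 2,000/well in DMEM with 10% dialyzed FBS and 25 mM HEPES, pre-incubated 18 h at 37 C, then exposed to compound 3 h at 37 C. Beta-lactamase reporter read with LiveBLAzer B/G FRET substrate after 2 h at room temperature.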

Test [16] is described as follows: cAMP Responsive Elements (CRE) small molecule antagonists, cell-based qHTS assay (AID 1963591; active = well fitted inhibition curve with a large enough effect in the signal ratio in the repeat runs, not every such curve was filed as active; the % refers to the signal ratio). An outline of the steps: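 CRE-bla HEK293T cells plated 18 h, then given compound plus NKH477 at 0.25 uM final for 3 h at 37C. Beta-lactamase reporter read with LiveBLAzer B/G FRET substrate after 2 h at room temperature.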
Test [17] has as its target Beta-2 adrenergic receptor (Homo sapiens) (UniProt P07550). As to the kind of experiment: Adrenergic beta2 receptor (ADRB2) small molecule antagonists, cell-based qHTS assay (AID 1963592). Note: series mostly up to about 92 µM; nearly all actives have a fitted effect of over 50% in size. The method in brief: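 Cells (CHO, stable ADRB2 overexpression) incubated 18-20hr at 37C; compounds added from DMSO; agonist mix (1nM isoproterenol, 100uM IBMX, 25uM Ro-20-1724) added; 0.5hr RT; d2-cAMP and anti-cAMP-cryptate added; 1hr RT; 665/615 nm read.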

In test [18] the target is D(2) dopamine receptor (Homo sapiens) (UniProt P14416). As to the kind of experiment: Dopamine D2 receptor (DRD2) small molecule agonists, cell-based qHTS assay (AID 1963594). Note: nearly all actives have a fitted effect of over 35% in size. An outline of the steps: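 cAMP accumulation in DRD2-HEK293 cells measured by HTRF after 1 h detection; compounds added 10 min before NKH477 (200nM […]) forskolin-analogue stimulation, 30 min at room temperature, with Ro20-1724 present at 0.1 mM final.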
Chain of D(2) dopamine receptor (Homo sapiens) (P14416 whole entry, looked up): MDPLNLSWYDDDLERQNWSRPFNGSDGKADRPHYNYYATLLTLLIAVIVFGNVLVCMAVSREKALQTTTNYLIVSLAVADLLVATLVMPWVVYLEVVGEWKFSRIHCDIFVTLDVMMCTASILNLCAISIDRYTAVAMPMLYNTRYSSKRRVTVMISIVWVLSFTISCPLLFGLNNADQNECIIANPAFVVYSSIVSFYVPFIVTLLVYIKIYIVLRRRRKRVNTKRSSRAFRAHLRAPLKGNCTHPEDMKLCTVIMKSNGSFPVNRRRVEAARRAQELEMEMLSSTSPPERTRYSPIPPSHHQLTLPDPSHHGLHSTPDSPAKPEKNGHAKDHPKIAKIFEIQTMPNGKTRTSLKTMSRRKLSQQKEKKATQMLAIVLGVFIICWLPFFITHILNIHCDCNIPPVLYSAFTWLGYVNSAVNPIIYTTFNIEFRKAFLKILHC

For test [19] the target is unchanged. As to the kind of experiment: Dopamine D2 receptor (DRD2) small molecule antagonists, cell-based qHTS assay (AID 1963595; active = well fitted inhibition curve with a large enough effect in the signal ratio in the repeat runs, with a control signal flat; the % refers to the signal ratio). The method in brief: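 Antagonist mode in DRD2-HEK293 cells: after compound addition with 0.1 mM Ro20-1724, cells received quinpirole (12 nM) and NKH477 (200 nM) for 30 min at room temperature; HTRF cAMP read after 1 h detection.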

Inconclusive results are not listed. The source made the active and inactive calls. Unless noted, calls come from the whole dose curve.

Chain of 5-hydroxytryptamine receptor 2A (Homo sapiens) (P28223 whole entry, looked up): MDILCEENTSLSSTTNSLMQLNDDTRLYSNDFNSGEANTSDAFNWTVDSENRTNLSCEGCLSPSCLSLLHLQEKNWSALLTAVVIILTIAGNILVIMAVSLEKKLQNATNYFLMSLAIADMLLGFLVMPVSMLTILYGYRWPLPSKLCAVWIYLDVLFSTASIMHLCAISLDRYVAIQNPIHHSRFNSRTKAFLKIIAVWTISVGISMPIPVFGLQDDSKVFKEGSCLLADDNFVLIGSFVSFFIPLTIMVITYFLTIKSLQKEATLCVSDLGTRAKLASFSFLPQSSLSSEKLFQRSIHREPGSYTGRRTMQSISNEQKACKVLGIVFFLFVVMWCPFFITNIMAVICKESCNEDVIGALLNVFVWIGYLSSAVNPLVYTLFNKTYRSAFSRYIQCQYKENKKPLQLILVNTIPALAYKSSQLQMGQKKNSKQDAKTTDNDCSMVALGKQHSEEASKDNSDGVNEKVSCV
Chain of KiSS-1 receptor (Homo sapiens) (Q969F8 whole entry, looked up): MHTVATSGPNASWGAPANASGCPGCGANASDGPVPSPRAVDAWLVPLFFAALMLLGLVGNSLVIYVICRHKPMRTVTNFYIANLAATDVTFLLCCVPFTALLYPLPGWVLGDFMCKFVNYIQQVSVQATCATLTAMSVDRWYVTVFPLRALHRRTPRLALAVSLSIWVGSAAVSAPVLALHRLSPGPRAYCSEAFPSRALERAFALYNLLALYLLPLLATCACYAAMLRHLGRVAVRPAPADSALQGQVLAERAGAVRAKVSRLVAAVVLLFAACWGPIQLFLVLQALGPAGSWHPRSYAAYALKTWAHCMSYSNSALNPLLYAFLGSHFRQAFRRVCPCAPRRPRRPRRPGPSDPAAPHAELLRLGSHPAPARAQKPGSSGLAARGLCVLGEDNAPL
Chain of Beta-2 adrenergic receptor (Homo sapiens) (P07550 whole entry, looked up): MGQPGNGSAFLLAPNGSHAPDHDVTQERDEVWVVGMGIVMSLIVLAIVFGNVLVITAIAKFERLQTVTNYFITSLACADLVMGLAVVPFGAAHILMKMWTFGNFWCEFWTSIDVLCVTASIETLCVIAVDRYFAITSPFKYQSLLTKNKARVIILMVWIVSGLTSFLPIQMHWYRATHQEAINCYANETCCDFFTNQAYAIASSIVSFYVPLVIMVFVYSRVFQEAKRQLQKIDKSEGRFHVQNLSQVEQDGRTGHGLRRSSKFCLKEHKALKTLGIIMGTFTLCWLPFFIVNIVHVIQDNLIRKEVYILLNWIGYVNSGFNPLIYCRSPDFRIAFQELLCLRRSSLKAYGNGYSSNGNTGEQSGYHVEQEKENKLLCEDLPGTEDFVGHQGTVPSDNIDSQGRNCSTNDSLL
Chain of Gonadotropin-releasing hormone receptor (Homo sapiens) (P30968 whole entry, looked up): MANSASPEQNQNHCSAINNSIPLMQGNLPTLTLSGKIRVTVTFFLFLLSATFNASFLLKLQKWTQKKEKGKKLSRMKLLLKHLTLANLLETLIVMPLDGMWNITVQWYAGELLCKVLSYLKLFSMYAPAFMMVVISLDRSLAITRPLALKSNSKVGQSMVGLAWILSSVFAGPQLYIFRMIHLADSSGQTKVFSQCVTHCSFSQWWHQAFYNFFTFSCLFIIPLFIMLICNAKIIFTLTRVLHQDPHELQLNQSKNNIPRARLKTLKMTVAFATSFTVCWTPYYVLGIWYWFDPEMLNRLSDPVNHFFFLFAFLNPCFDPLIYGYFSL
Chain of Muscarinic acetylcholine receptor M1 (Homo sapiens) (P11229 whole entry, looked up): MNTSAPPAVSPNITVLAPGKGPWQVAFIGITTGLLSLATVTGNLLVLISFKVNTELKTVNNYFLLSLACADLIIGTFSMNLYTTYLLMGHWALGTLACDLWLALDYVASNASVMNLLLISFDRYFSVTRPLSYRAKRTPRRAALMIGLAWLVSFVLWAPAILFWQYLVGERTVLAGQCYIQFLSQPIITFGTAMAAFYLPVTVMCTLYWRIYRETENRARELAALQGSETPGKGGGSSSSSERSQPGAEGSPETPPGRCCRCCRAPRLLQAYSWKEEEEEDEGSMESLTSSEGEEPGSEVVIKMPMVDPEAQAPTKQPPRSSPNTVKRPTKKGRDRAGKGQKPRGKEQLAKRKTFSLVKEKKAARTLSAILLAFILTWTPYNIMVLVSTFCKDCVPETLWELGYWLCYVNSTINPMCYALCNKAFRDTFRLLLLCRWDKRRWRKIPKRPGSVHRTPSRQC

With `Cc1cccc(N)c1C`, the Potency result in test [1], in test [2], in test [3], in [4], in test [5] and in [6] was “inactive” in each case. For the same compound, the Potency result in test [7], in test [8], in test [9], in test [10], in test [11] and in test [12] was “inactive” in each case. Besides, the Potency result in test [13], in test [14], in [15], in [16], in test [17] and in test [18] was “inactive” throughout.
Take `O=C(O)C(Cl)Br` (stereo not given): the Potency result in [1], in [2], in test [3], in [4], in test [5] and in test [6] was “inactive” in each case. Also, the Potency result in test [7], in [8], in test [9], in [10], in [11] and in test [12] was “inactive” each time. The Potency result in test [13], in test [14], in [15], in test [16], in test [17] and in test [18] was “inactive” throughout. Further, in test [19], the Potency entry is “inactive”.
Take `Cc1ccccc1CCl`: the Potency result in test [1], in test [2], in [3], in test [4], in test [5] and in [6] was “inactive” in each case. Besides, the Potency entry in [7], in test [8], in test [9], in [10], in [11] and in [12] was “inactive” throughout. Also, the Potency result in test [13], in test [14], in [15], in test [16], in test [17] and in test [18] was “inactive” throughout. For the same compound, the Potency result in [19] is “inactive”.
Take `CCCN(CCC)N=O`: the Potency entry in test [1], in test [2], in test [3], in test [4], in test [5] and in test [6] was “inactive” throughout. Also, the Potency result in [7], in [8], in test [9], in [10], in test [11] and in test [12] was “inactive” in each case. Besides, the Potency entry in test [13], in test [14], in [15], in test [16], in test [17] and in test [18] was “inactive” throughout. In addition, the Potency entry in test [19] was “inactive”.
For the compound `CCCCN(CC)c1c([N+](=O)[O-])cc(C(F)(F)F)cc1[N+](=O)[O-]`, the Potency result in test [1], in test [3], in test [4], in test [5], in [6] and in test [7] was “inactive” each time. Moreover, the Potency entry in [8], in [9], in [10], in test [11], in test [12] and in test [13] was “inactive” throughout. Besides, the Potency result in [14], in test [15], in test [16], in [17], in test [18] and in [19] was “inactive” each time. The Potency in test [2] was 61.1 µM (active).
For `Cc1ncc2n1-c1ccc(Cl)cc1C(c1ccccc1F)=NC2`, the Potency entry in [1], in [2], in [3], in test [4], in test [5] and in test [6] was “inactive” each time. For the same compound, the Potency entry in [7], in test [8], in [9], in test [10], in test [11] and in test [13] was “inactive” in each case. Besides, the Potency result in test [14], in test [15], in test [16], in test [17] and in test [19] was “inactive” in each case.
On to `CC(C)(C)OOC(C)(C)C`, for which the Potency result in test [1], in test [2], in [3], in test [4], in test [5] and in test [6] was “inactive” throughout. In addition, the Potency entry in [7], in test [8], in [9], in test [10], in test [11] and in test [12] was “inactive” throughout. In addition, the Potency entry in [13], in test [14], in test [15], in test [16], in [17] and in test [18] was “inactive” throughout. Moreover, the Potency entry in test [19] was “inactive”.

The values are drawn from PubChem BioAssay (Tox21).
